Compounds without any hit were thinned out: in the full panel of roughly 83,000, 20% have a hit.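 The endpoint reported here, percent growth, reads 100 for growth as untreated, 0 for no net growth and -100 for all cells dead.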 Activity calls are given as the source filed them. The calls were made as follows: active = growth percent below 10; inactive = the rest.
test system: CCRF-CEM leukemia; test: NCI-60 one-dose screen, 48 h (100 = growth as untreated, 0 = no growth, -100 = all killed); conditions: 10 µM unless noted

Structure (SMILES)	growth
C=CCSc1nc2ccccc2cc1/C=N/O	95.5% (inactive)
COc1cc2ncn3c(=O)c4c5c(sc4nc3c2cc1OC)CCCC5	137% (inactive)
CCn1c(C)nc2cc(C(N)=O)ccc21	95.4% (inactive)
O=C(CCCCCCN1CC(=O)N2[C@@H](c3ccccc3Cl)c3[nH]c4ccccc4c3C[C@H]2C1=O)NO	17.8% (inactive)
Cc1nn(-c2ccccc2)c2nc3c(c(-c4ccc(Cl)cc4)c12)CNC1(CCSCC1)N3	118% (inactive)
CCCCCc1nc2c(c3c1CCCC3)CCCC2	59.9% (inactive)
CCCCN(CCCC)CC(C)(C)C(O)c1ccc(OC)c2ccccc12 (stereo unspecified)	50% (inactive)
COc1ccc(/C=C/c2c(C(=O)/C=C/c3ccc(F)cc3)c(C)nc3ccccc23)cc1	9.18% (active)
O=C1CCC2=C3C4CCCCC4C(=O)C4CCCC(OC2C1)C34 (stereo unspecified)	15.6% (inactive)
O=C(/C=C/c1cccc(O)c1)c1cccc(-n2cc(-c3ccc4ccccc4c3)[nH]c2=O)c1	1.72% (active)
OC(COc1ccccc1Cl)COc1ccccc1Cl	-46.3% (active)
C[C@]12CC[C@@H]3c4cc(OC(F)F)c(O)cc4CC[C@H]3[C@@H]1CC[C@@H]2OS(N)(=O)=O	16.6% (inactive)
NC[C@H](O)c1ccc(O)c(O)c1	-46.2% (active)
O=C(NCCCNc1cc(-c2cn(-c3ccccc3)nc2-c2cccc(O)c2)ccn1)c1ccc(F)cc1	22.3% (inactive)
Cc1c(C(=O)NC(Cc2ccccc2)C(O)C(=O)NCc2ccc(F)cc2)[nH]c2ccccc2c1=O (stereo unspecified)	109% (inactive)
O=Cc1ccc(O)c2ncccc12	-40.7% (active)
CCc1ccccc1-n1c(-c2ccc(Cl)cc2)cc(-c2ccc(Cl)cc2)c(C#N)c1=O	34.4% (inactive)
O=C(NCCCNc1cc(-c2cn(-c3ccccc3)nc2-c2cccc(O)c2)ccn1)c1cccc(O)c1	40.5% (inactive)
O=C(NCCCNc1cc(-c2cn(-c3ccccc3)nc2-c2cccc(O)c2)ccn1)c1ccccc1	36.6% (inactive)

Structure (SMILES)	growth
C[C@H]1[C@H]2[C@H]3CC[C@@H]4[C@@]5(C)C/C(=C/c6cccnc6)C(=O)C(C)(C)[C@@H]5CC[C@@]4(C)[C@]3(C)CC[C@]23CO[C@]1(C)[C@@H](C(=O)/C=C\c1cccnc1)C3	17.9% (inactive)
O=C(Nc1cccc(Oc2nnc(Cl)c3ccccc23)c1)Nc1ccc(Cl)c(C(F)(F)F)c1	-5.44% (active)
Nc1cc2c3c(cccc3c1)C(=O)N(CCN1CCCC1)C2=O	28.7% (inactive)
COc1cccc(-c2nn(-c3ccccc3)cc2-c2ccnc(NCCNC(=O)Nc3ccccc3)c2)c1	54.7% (inactive)
Fc1ccc(CNc2c3ccccc3nc3ccccc23)cc1F	41.5% (inactive)
COc1cccc(-c2nn(-c3ccccc3)cc2-c2ccnc(NCCNC(=O)Nc3ccc(Cl)c(Cl)c3)c2)c1	8.1% (active)
c1coc(-c2c3ccc(=[N+]4CCCCC4)cc-3oc3cc(N4CCCCC4)ccc23)c1	-50.1% (active)
O=[N+]([O-])c1ccc(OCCO)cc1	96.2% (inactive)
O=C(Nc1cccc(Cl)c1)c1cc(N=Nc2ccc([N+](=O)[O-])cc2Cl)ccc1O	21.3% (inactive)
CC(C)(C)OC(=O)Nc1ccc2c(c1)C(NC(=O)Nc1cccc(C#N)c1)CC(C)(C)O2 (stereo unspecified)	41.7% (inactive)
c1ccc(-c2nc([P+](c3ccccc3)(c3ccccc3)c3ccccc3)c(N3CCOCC3)o2)cc1	13.4% (inactive)
Cc1ccc(Cl)c(NS(=O)(=O)c2ccc(-c3cnc(C4CC4)o3)cc2)c1	14.1% (inactive)
COc1ccc(-c2nc3c(c(=O)n2C(C)=O)C(c2ccc(Cl)cc2)c2sc4c(Cl)cccc4c2O3)cc1 (stereo unspecified)	-3.94% (active)
NC(=O)c1ccc[n+](Cc2ccc(Cl)cc2Cl)c1	97.4% (inactive)
COc1cc(-c2nn(-c3ccccc3)cc2-c2ccnc(NCCNS(=O)(=O)c3ccc(Cl)cc3)n2)ccc1Cl	35.8% (inactive)
COc1cccc(-c2nn(-c3ccccc3)cc2-c2ccnc(NCCNC(=O)Nc3cccc(C(F)(F)F)c3)c2)c1	28.7% (inactive)
Nc1n[nH]c(-c2cc(Cl)ccc2O)c1-c1ccccc1	85.2% (inactive)
C[n+]1cc2cc(C(N)=O)[nH]c3c(=N)c(Cl)c(N)c1c23	37.6% (inactive)
CN(C)CC1C(=O)O[C@H]2[C@H]1CC/C(COC(=O)c1cc3ccccc3[nH]1)=C\CC[C@@]1(C)O[C@@H]21 (stereo partly specified)	1.08% (active)

test system: MOLT-4 leukemia; test: as above; conditions: 10 µM unless noted

Structure (SMILES)	growth
C=CCSc1nc2ccccc2cc1/C=N/O	86.7% (inactive)
COc1ccc(/C=C/c2c(C(=O)/C=C/c3ccc(F)cc3)c(C)nc3ccccc23)cc1	5.98% (active)
O=C1CCC2=C3C4CCCCC4C(=O)C4CCCC(OC2C1)C34 (stereo unspecified)	7.03% (active)
OC(COc1ccccc1Cl)COc1ccccc1Cl	92.3% (inactive)
Cc1c(C(=O)NC(Cc2ccccc2)C(O)C(=O)NCc2ccc(F)cc2)[nH]c2ccccc2c1=O (stereo unspecified)	93.6% (inactive)
c1coc(-c2c3ccc(=[N+]4CCCCC4)cc-3oc3cc(N4CCCCC4)ccc23)c1	-43% (active)
CC(C)(C)OC(=O)Nc1ccc2c(c1)C(NC(=O)Nc1cccc(C#N)c1)CC(C)(C)O2 (stereo unspecified)	17.1% (inactive)
Nc1n[nH]c(-c2cc(Cl)ccc2O)c1-c1ccccc1	72.7% (inactive)
